Compounds with a hit are over-represented: about 3% of the library has one in this group of screens.
GALK inhibitor: galactokinase (human) inhibition | Purified GALK, Kinase-Glo residual ATP luminescence | Potency, µM (top dose mostly 57.5 µM), hits mostly inhibitors | hit rate 0.007% among 270,000 | AID 1868
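ATP-depletion format; final 35 uM ATP, 100 uM D-galactose, 5 nM enzyme; pH 8.0 HEPES/Mg2+ buffer; 60 min RT; luminescence read 10 min after detection reagent.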
rTrxR1 inhibitor: inhibitors of rat thioredoxin reductase 1; O89049; recombinant rTrxR1, NADPH fluorescence consumption, selenite substrate; Potency, µM (titrated, usually from 114 µM), hits mostly inhibitors; hit rate 1% among 390,000; further: nearly all actives have a fitted effect of over 65% in size
Target sequence (O89049 whole entry, looked up): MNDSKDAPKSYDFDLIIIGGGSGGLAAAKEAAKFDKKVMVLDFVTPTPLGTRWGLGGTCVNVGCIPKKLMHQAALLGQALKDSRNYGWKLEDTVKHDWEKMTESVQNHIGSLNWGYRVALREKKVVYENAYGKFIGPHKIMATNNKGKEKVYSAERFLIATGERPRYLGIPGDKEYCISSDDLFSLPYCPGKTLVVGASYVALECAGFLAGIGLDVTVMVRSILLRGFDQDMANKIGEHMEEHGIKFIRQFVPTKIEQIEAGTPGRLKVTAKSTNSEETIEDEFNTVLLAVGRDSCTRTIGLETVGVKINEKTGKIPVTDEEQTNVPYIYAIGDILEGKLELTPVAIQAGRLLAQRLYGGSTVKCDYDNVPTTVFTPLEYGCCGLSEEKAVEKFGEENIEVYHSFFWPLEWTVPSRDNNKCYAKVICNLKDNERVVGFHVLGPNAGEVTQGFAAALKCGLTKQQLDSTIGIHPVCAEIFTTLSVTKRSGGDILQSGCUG
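Rat TrxR1 (90 nM in the dispensed reagent) was pre-reduced with 400 uM NADPH for 5 min at room temperature, then incubated with compound for 15 min. After 400 uM selenite was added, NADPH fluorescence (Ex 340/Em 450 nm) was followed for 8 min.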
Nrf2 inh: Nrf2 pathway inhibition; hit rate 2.1% among 360,000; AID 504444; Potency, µM (highest dose often 46 µM), most hits filed as inhibitors; A549 ARE-Fluc reporter, luciferase luminescence, 18-24 h; further: nearly all actives have a fitted effect of over 60% in size
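A549 ARE_Fluc cells, 5000/well, 5% FBS OPTI-MEM; compounds in dose-response, 18-24 h at 37 °C/5% CO2; CellTiter-Fluor viability read (Ex 405/Em 525), then BugLite luciferase luminescence = Nrf2 activity.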
Nrf2 activator: activators of Nrf2 (ARE) signaling | hit rate 0.31% among 410,000 | Potency, µM (highest dose often 46.1 µM), most hits filed as activators | AREc32 ARE-luciferase reporter (MCF7-derived line), luminescence, 24 h; further: nearly all actives have a fitted effect of over 65% in size
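For detection, Steady-Glo was added and plates sat 30 min at RT; before that, AREc32_Fluc cells grown overnight in OPTI-MEM/5% FBS had been treated with 23 nL compound for 24 hr at 37 deg C.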
A549 viability: counter-screen for Nrf2 inhibitors: cytotoxicity in A549 cells. A549 ARE-Fluc cells, CellTiter-Fluor viability, 18-24 h. Potency, µM (highest dose often 46 µM), most hits filed as inhibitors. hit rate 0.16% among 390,000
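Cytotoxicity counterscreen: CellTiter-Fluor fluorescence was measured in A549 ARE_Fluc cells after 18-24 h of compound exposure in a concentration series. The subsequent BugLite luminescent read reports ARE-luciferase activity.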
TrxR1 substrate: substrates of rat thioredoxin reductase 1. hit rate 0.01% among 390,000. O89049. Potency, µM (titrated, usually from 114 µM). purified TrxR1 substrate turnover, NADPH consumption readout. AID 588456; further: nearly all actives have a fitted effect of over 50% in size
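Rat TrxR1, dispensed at 90 nM, was prereduced with 400 uM NADPH (final) for 5 min at ~22 deg C, then incubated with compound 15 min before 400 uM selenite. A first-read NADPH fluorescence drop versus no-compound background flagged substrates.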
Large screens that a line does not name were inactive. The call rests on the fitted dose curve; in most records, active means well fitted curve in the direction sought with a large enough effect; inconclusive means small, poorly fitted or top-dose-only effect, or another doubt; inactive means no such curve, though single readings can be large; an effect the other way counts as inactive or inconclusive.

COc1ccc(C)cc1NC(=O)CN1C(=O)COc2ccc(S(=O)(=O)NC3CCCC3)cc21	none (no result: GALK inhibitor)
Cc1ccnc(OC(C(=O)O)C(OCCc2ccccc2)(c2ccccc2)c2ccccc2)n1 (configuration not stated)	Nrf2 inh inconclusive
CCOC(=O)C1CCN(Cc2cn3c(-c4ccc(OC)cc4)nnc3s2)CC1	none (no result: GALK inhibitor, Nrf2 inh)
COC(=O)c1ccc(NCc2c(O)ccc(O)c2Br)cc1Cl	rTrxR1 inhibitor 31.6µM, Nrf2 activator inconclusive (no result: GALK inhibitor)
CCOC(=O)N1CCN(C(=O)CN(c2cccc(Cl)c2C)S(=O)(=O)c2ccc(C)cc2)CC1	none (no result: GALK inhibitor)
Cc1cc(C(=O)COc2cccnc2[N+](=O)[O-])c(C)n1Cc1cccs1	Nrf2 inh inconclusive
O=C(Cn1cc(SCc2ccc(Br)cc2)c2ccccc21)N1CCCCC1	Nrf2 inh inconclusive (no result: GALK inhibitor)
Cc1ccccc1NC(=O)c1nc(-c2ccncc2)no1	none (no result: GALK inhibitor)
O=C(NC1CCN(Cc2ccccc2)CC1)c1cccc(S(=O)(=O)Nc2ccc(F)cc2)c1	Nrf2 inh 16µM, A549 viability inconclusive (no result: GALK inhibitor)
CC(C)(C)CC(C)(C)N=C1Nc2ccc(Cl)cc2NC12C[C@H]1CCC(=O)N3CC[C@@H](C2)[C@@H]13 (some centres not stated)	none (no result: GALK inhibitor, Nrf2 inh, Nrf2 activator, A549 viability)
COc1ccc2c(c1)c(/C=C/c1cc[n+](C)cc1)cn2C	Nrf2 inh 11.6µM
Cc1cccc(NC(=O)c2ccc(F)c(S(=O)(=O)NCc3ccco3)c2)c1	rTrxR1 inhibitor 79.4µM
COc1ccc(C2Nc3ccccc3C(=O)N2Cc2ccccc2)cc1COc1ccc(F)cc1 (configuration not stated)	none (no result: GALK inhibitor, rTrxR1 inhibitor, Nrf2 activator, TrxR1 substrate)
NNC(=O)c1cc2c(N3CCC(Cc4ccccc4)CC3)ncnc2s1	Nrf2 inh 25.9µM
O=C(NCc1ccc(F)cc1)n1cc(P(=S)(c2ccccc2)c2ccccc2)c2ccccc21	none (no result: GALK inhibitor, rTrxR1 inhibitor, Nrf2 activator, TrxR1 substrate)
O=C(Nc1ccc(N2CCN(C(=O)c3ccccc3)CC2)cc1)c1ccc2c(c1)OCO2	Nrf2 inh inconclusive
COc1ccc(S(=O)(=O)NCc2ccco2)c2ccccc12	Nrf2 inh 3.7µM, Nrf2 activator inconclusive, A549 viability inconclusive
CC1CCN(C(=O)CN2C(=O)c3cccc4cccc(c34)C2=O)CC1	Nrf2 activator 11µM
Cc1cccc(CN2C(=O)N(c3ccc(C(C)C)cc3)S(=O)(=O)c3ccccc32)c1	A549 viability inconclusive (no result: GALK inhibitor, Nrf2 inh)
O=C(CNC(=O)c1ccccc1Cl)OC(C(=O)Nc1cc(C(F)(F)F)ccc1Cl)c1ccccc1 (configuration not stated)	none (no result: GALK inhibitor, rTrxR1 inhibitor, Nrf2 activator, TrxR1 substrate)
Cc1ccc(C(=O)c2cc([N+](=O)[O-])ccc2N2CCCCC2)cc1	Nrf2 inh inconclusive, A549 viability 16µM
Cc1ccc(C)c(N2CCN(C(=O)CCS(=O)(=O)c3ccc4c(c3)NC(=O)CO4)CC2)c1	Nrf2 inh 8.2µM
Oc1c(C(c2ccccn2)N2CCC(Cc3ccccc3)CC2)cc(Cl)c2cccnc12 (configuration not stated)	Nrf2 inh inconclusive, A549 viability inconclusive
Cc1ccc(/C=C2/SC(=O)NC2=S)o1	rTrxR1 inhibitor 56µM
CCCCC(=O)NC(c1ccc([N+](=O)[O-])cc1)c1c(O)ccc2ccccc12 (configuration not stated)	Nrf2 inh inconclusive, A549 viability inconclusive
CC(=O)N/C(=C/c1ccccc1)c1sc2ccccc2[n+]1CCCCI	rTrxR1 inhibitor 44.7µM (no result: GALK inhibitor, Nrf2 inh, Nrf2 activator, A549 viability)
O=C(COc1ccccc1C(=O)Nc1ccccc1F)Nc1ccc(Br)cc1	none (no result: GALK inhibitor, Nrf2 inh, Nrf2 activator, A549 viability)
Oc1c(N=Nc2ccccc2)sc2ccccc12	Nrf2 activator 2.8µM
CCC(C)NC(=O)CS(=O)Cc1nc(-c2cccc(OC)c2)oc1C (configuration not stated)	rTrxR1 inhibitor 25µM
Cn1nnnc1Sc1ncnc2scc(-c3cccs3)c12	rTrxR1 inhibitor 45µM, Nrf2 inh inconclusive, Nrf2 activator inconclusive, A549 viability inconclusive (no result: GALK inhibitor)
COc1ccc(CCNC(=O)c2cc(-c3ccco3)nc3ccccc23)cc1	rTrxR1 inhibitor inconclusive (no result: GALK inhibitor)
CC1CCCC(C)N1C(=O)COC(=O)/C=C/c1ccco1 (configuration not stated)	rTrxR1 inhibitor 50.1µM, Nrf2 inh inconclusive, Nrf2 activator inconclusive (no result: GALK inhibitor)
CC1(C)CCC(c2ccc(Cl)cc2)=C(CN2CCN(c3ccc(C(=O)NS(=O)(=O)c4ccc(N[C@H](CCN5CCOCC5)CSc5ccccc5)c(S(=O)(=O)C(F)(F)F)c4)cc3)CC2)C1	none (no result: GALK inhibitor, Nrf2 inh, Nrf2 activator, A549 viability)
CCc1cccc2c(C(O)c3c[nH]c4ccccc34)c[nH]c12 (configuration not stated)	none (no result: GALK inhibitor, Nrf2 inh, Nrf2 activator, A549 viability)
O=C(CCC(=O)N1CCOc2ccccc21)NCc1cccs1	none (no result: GALK inhibitor)
N#Cc1ccsc1NC(=O)CSc1ncnc2ccccc12	Nrf2 inh inconclusive, Nrf2 activator 12.6µM
COC(=O)COc1ccc(-c2nccc(-c3ccccn3)n2)cc1	Nrf2 inh 7.3µM
CCSc1nnc(NC(=O)C2CCN(S(=O)(=O)c3ccccc3C(F)(F)F)CC2)s1	Nrf2 inh 23.1µM
COc1ccc(C2Nc3ccccc3C(=O)N2Cc2ccccc2)cc1COc1cccc(C(F)(F)F)c1 (configuration not stated)	none (no result: GALK inhibitor, rTrxR1 inhibitor, Nrf2 activator, TrxR1 substrate)
CN(C)S(=O)(=O)c1ccc(C(=O)Oc2cc(=O)[nH]c3ccccc23)cc1	rTrxR1 inhibitor 14.1µM
CCN(CC)C(=O)c1nn(-c2ccccc2)c2c1C1CCC2(C)C1(C)C (configuration not stated)	Nrf2 inh 16.4µM
COc1ccc(Br)cc1S(=O)(=O)N1CCN(S(=O)(=O)c2ccc3c(c2)OCCO3)CC1	Nrf2 inh inconclusive (no result: GALK inhibitor, rTrxR1 inhibitor, Nrf2 activator, TrxR1 substrate)
Clc1cccc[n+]1CCc1ccccc1	rTrxR1 inhibitor 45µM (no result: GALK inhibitor, Nrf2 inh, Nrf2 activator, A549 viability)
CSc1cccc(NC(=O)Nc2ccccc2OCc2cc(=O)n3cc(C)ccc3n2)c1	none (no result: GALK inhibitor, Nrf2 inh)
Cc1[nH]n2c(=O)cc(-c3ccc(Cl)cc3)nc2c1-c1ccccc1	Nrf2 inh 7.3µM (no result: GALK inhibitor)
Cc1ccc([C@H]2C(C(=O)O)=CC[C@@H](c3cccs3)N2S(=O)(=O)c2ccc(C)cc2)cc1	Nrf2 inh 26µM, A549 viability inconclusive (no result: GALK inhibitor)
O=C1C=CC(=C(c2ccc(O)cc2)c2ccc(O)cc2)C=C1	Nrf2 inh 13µM, A549 viability 23µM (no result: GALK inhibitor)
N=c1ccn(Cc2ccccc2Cl)cc1	A549 viability inconclusive (no result: Nrf2 inh)
CC1=C(c2ccc(F)cc2)S(=O)(=O)N=C1N1CCC(C(=O)NCCc2ccco2)CC1	Nrf2 inh inconclusive (no result: GALK inhibitor)
CN1C(=O)/C(=C/c2ccccc2F)Sc2ccc(C(=O)N3CCCC3)cc21	Nrf2 inh inconclusive
COC(=O)C1CCN(c2cc(=O)n(-c3ccc(OC)cc3)c(=O)[nH]2)CC1	rTrxR1 inhibitor 28µM
NC(=O)C1CCN(c2oc(-c3ccc(F)cc3)nc2S(=O)(=O)c2ccccc2)CC1	none (no result: GALK inhibitor)
